The values that follow come from PubChem BioAssay (NCI).

Among the test systems are HCT-15 colon; HT29 colon; SNB-75 CNS; SNB-19 CNS; U251 CNS; PC-3 prostate; SK-MEL-5 melanoma; UACC-62 melanoma; LOX IMVI melanoma; SK-MEL-28 melanoma; SK-MEL-2 melanoma; EKVX NSCLC; SN12C renal; UO-31 renal; TK-10 renal; ACHN renal; CAKI-1 renal; A498 renal; CCRF-CEM leukemia; MOLT-4 leukemia.
Common to all, as to assay: NCI-60 one-dose screen, 48 h (100 = growth as untreated, 0 = no growth, -100 = all killed)
Details in all cases: 10 µM unless noted

Each structure is given as a SMILES string. Values joined by “and” are separate entries in the source; they are usually repeats but may differ in a detail not shown here. Identical values can stand only once. Compounds without any hit were thinned out: in the full panel of roughly 83,000, 20% have a hit.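 Activity criterion: percent growth below 10, measured after cells in 96-well plates were exposed to a single compound concentration for 48 hours.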 Active and inactive are the calls of the source.

On to `CCCCCCCCCCCCCCCCCCn1cc(COc2ccc(C=O)cc2)nn1`, for which the growth in the test on HCT-15 colon was 95.9% (inactive); with HT29 colon it was 91.6% (inactive); in the test on SNB-75 CNS, 104% (inactive); in the test with SNB-19 CNS it was 97.5% (inactive); with U251 CNS, 107% (inactive); with PC-3 prostate, 99% (inactive). The growth is 103% (inactive) in the test with SK-MEL-5 melanoma; 91.2% (inactive) with UACC-62 melanoma; 85.5% (inactive) with LOX IMVI melanoma; 109% (inactive) in the test on SK-MEL-28 melanoma; 96.4% (inactive) in the test with SK-MEL-2 melanoma; 90.1% (inactive) in the test on EKVX NSCLC. The growth in the test with SN12C renal was 97.5% (inactive); in the test with UO-31 renal, 93% (inactive); in the test with TK-10 renal it was 99.9% (inactive); in the test with ACHN renal, 104% (inactive); with CAKI-1 renal it was 104% (inactive); in the test with A498 renal, 105% (inactive). Moreover, the growth is 103% (inactive) with CCRF-CEM leukemia and 92.4% (inactive) in the test on MOLT-4 leukemia.
Take `CCN(CC)CCCN1C(=O)c2c(c(C)c3c(oc4cc(OC)ccc43)c2C)C1=O`: the growth is 80.6% (inactive) with HCT-15 colon; 86.9% (inactive) in the test with HT29 colon; 146% (inactive) in the test with SNB-75 CNS; 99.1% (inactive) in the test with SNB-19 CNS; 103% (inactive) in the test with U251 CNS; 85.3% (inactive) in the test on PC-3 prostate. Besides, the growth in the test on SK-MEL-5 melanoma was 77.6% (inactive); with UACC-62 melanoma it was 102% (inactive); in the test with LOX IMVI melanoma, 87.7% (inactive); in the test on SK-MEL-28 melanoma, -82.6% (active); in the test on SK-MEL-2 melanoma, 112% (inactive); in the test with EKVX NSCLC, 99.3% (inactive). Further, the growth was 89.1% (inactive) in the test on SN12C renal; 67.4% (inactive) in the test with UO-31 renal; 112% (inactive) with TK-10 renal; 63.1% (inactive) in the test on ACHN renal; 93.2% (inactive) with CAKI-1 renal; 97.7% (inactive) in the test on A498 renal. In addition, the growth in the test with CCRF-CEM leukemia was 61% (inactive); in the test on MOLT-4 leukemia, 93.9% (inactive).
`CC1=CC(C)(C)NC(=S)N1c1ccc(Cl)cc1`: the growth in the test on HCT-15 colon is 96.9% (inactive) and 88.8% (inactive); in the test with HT29 colon, 103% (inactive); in the test on SNB-75 CNS, 91.3% (inactive) and 108% (inactive); in the test with SNB-19 CNS, 96.7% (inactive) and 96.9% (inactive); with U251 CNS it was 98.7% (inactive) and 102% (inactive); in the test with PC-3 prostate, 94% (inactive) and 85.1% (inactive). For the same compound, the growth is 100% (inactive) and 103% (inactive) in the test with SK-MEL-5 melanoma; 94.6% (inactive) and 84.9% (inactive) with UACC-62 melanoma; 95.2% (inactive) and 97.7% (inactive) in the test on LOX IMVI melanoma; 101% (inactive) and 105% (inactive) in the test on SK-MEL-28 melanoma; 101% (inactive) and 94.3% (inactive) with SK-MEL-2 melanoma; 91.5% (inactive) and 106% (inactive) with EKVX NSCLC. Further, the growth in the test with SN12C renal was 95.6% (inactive) and 99% (inactive); with UO-31 renal, 82.2% (inactive); in the test with TK-10 renal, 99.7% (inactive) and 98.7% (inactive); in the test with ACHN renal, 94.7% (inactive) and 99.9% (inactive); in the test with CAKI-1 renal it was 91.6% (inactive) and 97.8% (inactive); with A498 renal it was 104% (inactive). Moreover, the growth was 105% (inactive) and 89.1% (inactive) with CCRF-CEM leukemia; 95% (inactive) and 96.8% (inactive) in the test with MOLT-4 leukemia.
Take `COc1ccc(-c2c[nH]c(C(=O)O)c2-c2cc(OC)c(OC)c(OC)c2)cc1`: the growth in the test on HCT-15 colon is 31.7% (inactive); with HT29 colon, 14.7% (inactive); with SNB-75 CNS, -15.5% (active); with SNB-19 CNS, 41.3% (inactive); with U251 CNS it was 49.5% (inactive); in the test with PC-3 prostate, 32.8% (inactive). Further, the growth with SK-MEL-5 melanoma was 19.2% (inactive); in the test with UACC-62 melanoma, 37.7% (inactive); with LOX IMVI melanoma, 47.2% (inactive); in the test on SK-MEL-28 melanoma, 61.7% (inactive); with SK-MEL-2 melanoma, 49.2% (inactive); in the test on EKVX NSCLC, 63.3% (inactive). For the same compound, the growth with SN12C renal was 43.9% (inactive); with UO-31 renal, 31.9% (inactive); in the test with TK-10 renal, 63.3% (inactive); in the test with ACHN renal, 38.4% (inactive); in the test on CAKI-1 renal, 29.8% (inactive); in the test with A498 renal, -14.5% (active). The growth with CCRF-CEM leukemia was 42.2% (inactive); in the test with MOLT-4 leukemia it was 56.4% (inactive).
As for `COCCOc1cc2ncnc(N3CCN(S(=O)(=O)c4ccccc4Cl)CC3)c2cc1OCCOC`, the growth was 52.3% (inactive) in the test with HCT-15 colon; 81.8% (inactive) with HT29 colon; 88.2% (inactive) in the test on SNB-75 CNS; 86.1% (inactive) in the test with SNB-19 CNS; 90.1% (inactive) with U251 CNS; 71.2% (inactive) in the test on PC-3 prostate. Further, the growth is 58.8% (inactive) in the test with SK-MEL-5 melanoma; 61% (inactive) in the test with UACC-62 melanoma; 83.1% (inactive) in the test with LOX IMVI melanoma; 82.8% (inactive) in the test with SK-MEL-28 melanoma; 88.1% (inactive) in the test with SK-MEL-2 melanoma; 90.9% (inactive) with EKVX NSCLC. In addition, the growth in the test on SN12C renal is 105% (inactive); with UO-31 renal it was 70% (inactive); in the test with TK-10 renal, 98.9% (inactive); in the test with ACHN renal, 97.5% (inactive); in the test on CAKI-1 renal, 86.6% (inactive); in the test with A498 renal, 54.9% (inactive). Moreover, the figures for the growth in the test with CCRF-CEM leukemia and with MOLT-4 leukemia were 79% (inactive) and 65.2% (inactive), respectively.
`Cc1ccc(NC(=O)N/C(N)=N/c2nc(=O)c3ccccc3s2)cc1`: the growth was 104% (inactive) in the test on HCT-15 colon; 103% (inactive) with HT29 colon; 83.1% (inactive) in the test with SNB-75 CNS; 93% (inactive) in the test with SNB-19 CNS; 99.7% (inactive) with U251 CNS; 101% (inactive) with PC-3 prostate. The growth in the test with SK-MEL-5 melanoma was 93.4% (inactive); with UACC-62 melanoma, 83% (inactive); in the test with LOX IMVI melanoma it was 104% (inactive); with SK-MEL-28 melanoma it was 102% (inactive); in the test with SK-MEL-2 melanoma, 106% (inactive); in the test on EKVX NSCLC, 93.7% (inactive). The growth was 93.8% (inactive) with SN12C renal; 90.4% (inactive) with UO-31 renal; 116% (inactive) in the test on TK-10 renal; 102% (inactive) with ACHN renal; 86.9% (inactive) in the test on CAKI-1 renal; 63% (inactive) with A498 renal. Further, the growth with CCRF-CEM leukemia is -23% (active); with MOLT-4 leukemia, 99.8% (inactive).
